Reference: PubChem BioAssay (Tox21)
Unmarked numbers belong to inactive results. Inconclusive results are not listed. Where a call stands in place of a potency, no number is given. The source made the active and inactive calls. Unless noted, calls follow the shape of the dose curve; as a rule, active = well fitted curve in the direction sought with a large enough effect in the repeat runs; inconclusive = weak or mixed curves; inactive = no such curve, though single readings can be large; an effect the other way counts as inactive or inconclusive.

Key:
[1] = qHTS assay for small molecules that induce genotoxicity in human embryonic kidney cells expressing luciferase-tagged ATAD5 (AID 651632); also: nearly all actives have a fitted effect of over 15% in size; also: potency is read from the fitted curve at half-maximal effect
In short: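 HEK293T cells carrying a luciferase reporter tagged to ATAD5 were exposed to compound or DMSO vehicle for 16 hr at 37C, 5% CO2. Amplite was added, and after 30 min at room temperature luciferase activity was read as a marker of ATAD5 induction.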

[2] = qHTS assay for small molecule agonists of the p53 signaling pathway - cell viability (AID 651633; calls by dose curve; also: nearly all actives have a fitted effect of over 30% in size; also: potency is read from the fitted curve at half-maximal effect)
In short: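 Viability counter-read: CellTiter-Glo luminescence (30 min, room temperature) in the same p53RE-bla plates. These plates had been exposed to compounds for 16 h at 37 C.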

[3] = qHTS assay for small molecules that induce genotoxicity in human embryonic kidney cells expressing luciferase-tagged ATAD5 - cell viability (AID 651634; calls by dose curve; also: nearly all actives have a fitted effect of over 25% in size)
In short: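 HEK293T cells expressing luciferase-tagged ATAD5 were exposed to compound or DMSO for 15.5 hr at 37C, 5% CO2. Viability was then read as live-cell protease activity by CellTiter-Fluor fluorescence after 30 min at 37C.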

[4] = qHTS assay for small molecule disruptors of the mitochondrial membrane potential - cell viability (AID 720634; calls by dose curve;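 also: human HepG2 liver cancer cells; series mostly up to about 83 µM; nearly all actives have a fitted effect of over 20% in size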)
In short: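 HepG2 cells seeded overnight at 37 C, then exposed to compound or DMSO for 1 hr at 37 C, 5% CO2. m-MPI dye added, then CellTiter-Glo for 30 min at room temperature; viability read as ATP luminescence.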

[5] = qHTS assay to test for compound auto fluorescence at 535 nm (green) in HepG2 cells (AID 720675)
[6] = qHTS assay to test for compound auto fluorescence at 460 nm (blue) in HEK293 cells (AID 720678)
In short: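 Measured: blue fluorescence (Ex 405/Em 460 nm) of compound-treated HEK293 cells, incubated overnight at 37C with 5% CO2 and scaled to triamterene equivalents.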

[7] = qHTS assay to test for compound auto fluorescence at 590 nm (red) in HEK293 cells (AID 720679)
In short: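 Using HEK293 cells at 2,000 per well, the screen added 23 nL of each compound after cell attachment and incubated overnight (37C, 5% CO2). The plate reader then captured red-label fluorescence, Ex/Em 540/590nm.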

[8] = qHTS assay to test for compound auto fluorescence at 535 nm (green) in HEK293 cells (AID 720680)
[9] = qHTS assay to test for compound auto fluorescence at 460 nm (blue) in HEK293 cell free culture (AID 720681)
In short: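 Blue fluorescence (Ex 405/Em 460 nm, triamterene-equivalent) was read immediately after pin transfer of compound or DMSO into medium (DMEM, 10% FBS) without cells.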

[10] = qHTS assay to test for compound auto fluorescence at 590 nm (red) in HepG2 cell free culture (AID 720684)
In short: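 Plate contents were MEM with 10% FBS plus test compound or DMSO, no cells. Fluorescence was recorded with 540 nm excitation and 590 nm emission.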

[11] = qHTS assay to test for compound auto fluorescence at 460 nm (blue) in HepG2 cell free culture (AID 720685)
In short: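 Compound (23 nL) or DMSO pinned into cell-free MEM with 10% FBS; blue fluorescence read at 405/460 nm excitation/emission, expressed as auto-fluorescence equivalency to triamterene.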

[12] = qHTS assay to test for compound auto fluorescence at 535 nm (green) in HepG2 cell free culture (AID 720686)
[13] = target: Glucocorticoid receptor (Homo sapiens) (UniProt P04150); assay: qHTS assay to identify small molecule agonists of the glucocorticoid receptor (GR) signaling pathway (AID 720691; active = well fitted activation curve with a large enough effect in the signal ratio in the repeat runs, not every such curve was filed as active; the % refers to the signal ratio)
Glucocorticoid receptor (Homo sapiens), sequence (P04150 whole entry, looked up): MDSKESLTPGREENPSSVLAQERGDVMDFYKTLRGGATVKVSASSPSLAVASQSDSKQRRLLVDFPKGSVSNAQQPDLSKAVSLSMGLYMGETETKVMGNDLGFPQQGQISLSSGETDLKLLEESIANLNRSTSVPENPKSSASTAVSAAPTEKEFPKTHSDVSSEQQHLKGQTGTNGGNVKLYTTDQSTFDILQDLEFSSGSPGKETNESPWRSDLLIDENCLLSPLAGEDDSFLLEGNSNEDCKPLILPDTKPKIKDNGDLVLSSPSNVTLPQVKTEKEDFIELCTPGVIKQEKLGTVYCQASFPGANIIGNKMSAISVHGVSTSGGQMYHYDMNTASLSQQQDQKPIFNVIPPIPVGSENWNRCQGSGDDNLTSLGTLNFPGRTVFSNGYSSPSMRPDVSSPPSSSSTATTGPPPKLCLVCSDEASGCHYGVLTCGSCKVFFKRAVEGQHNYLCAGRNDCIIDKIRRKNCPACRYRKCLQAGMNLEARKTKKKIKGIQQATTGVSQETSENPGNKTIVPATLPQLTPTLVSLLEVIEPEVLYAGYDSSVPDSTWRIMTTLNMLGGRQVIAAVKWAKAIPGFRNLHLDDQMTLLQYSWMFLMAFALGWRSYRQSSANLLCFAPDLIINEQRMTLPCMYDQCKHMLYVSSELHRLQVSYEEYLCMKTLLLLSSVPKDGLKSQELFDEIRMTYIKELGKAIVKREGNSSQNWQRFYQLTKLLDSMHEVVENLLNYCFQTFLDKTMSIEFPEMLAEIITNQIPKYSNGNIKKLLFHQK
In short: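 GR-bla HeLa cells (beta-lactamase reporter under glucocorticoid response element) were plated 4 h at 37 C/5% CO2, given compounds in DMSO, and incubated 18 h at 37 C. LiveBLAzer B/G FRET substrate was added for 2 h at room temperature, then fluorescence intensity read.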

[14] = target: Glucocorticoid receptor (Homo sapiens) (UniProt P04150); assay: qHTS assay to identify small molecule antagonists of the glucocorticoid receptor (GR) signaling pathway (AID 720692; active = well fitted inhibition curve with a large enough effect in the signal ratio in the repeat runs, not every such curve was filed as active; the % refers to the signal ratio; also: potency is read from the fitted curve at half-maximal effect)
In short: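 GR-bla HeLa cells (beta-lactamase reporter under glucocorticoid response element) were pre-plated 4 h at 37 C, treated with compounds plus 5 nM dexamethasone (final) for 18 h, then read by LiveBLAzer B/G FRET fluorescence after 2 h.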

[15] = qHTS assay for small molecule disruptors of the mitochondrial membrane potential (AID 720635); also: potency is read from the fitted curve at half-maximal effect
In short: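 Mitochondrial membrane potential tracked with Mito-MPS dye, red aggregates (ex 540/em 590 nm) against green monomers (ex 490/em 535 nm). Compound treatment 1 hr at 37C, dye 30 min in HepG2.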

[16] = qHTS assay to test for compound auto fluorescence at 590 nm (red) in HepG2 cells (AID 720674)
In short: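 Red autofluorescence (Ex/Em 540/590 nm, Rose Bengal sodium equivalents) was measured in HepG2 cells, 2,000 per well in MEM plus 10% FBS, plated overnight at 37 C. Readings were taken 1 hr after adding 23 nL compound or DMSO, at 37 C and 5% CO2.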

[17] = qHTS assay to test for compound auto fluorescence at 535 nm (green) in HEK293 cell free culture (AID 720682)
In short: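 DMEM + 10% FBS, cell-free; cpd or DMSO pinned in; Ex485/Em535 read; output as fluorescein-equivalent signal.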

[18] = qHTS assay to test for compound auto fluorescence at 590 nm (red) in HEK293 cell free culture (AID 720683)
In short: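 Red-channel autofluorescence of compounds in culture medium (DMEM, 10% FBS), no cells, measured at 540/590 nm. Rose Bengal sodium is the reference fluorophore for equivalence.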

[19] = qHTS assay to test for compound auto fluorescence at 460 nm (blue) in HepG2 cells (AID 720687)
In short: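 Blue-channel autofluorescence (Ex/Em 405/460 nm, triamterene-equivalent) was measured after 1 hr compound exposure at 37 C, 5% CO2. Cells were HepG2, plated overnight at 37 C in MEM plus 10% FBS.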

[20] = qHTS assay for small molecule agonists of the p53 signaling pathway (AID 651631; calls by dose curve; also: nearly all actives have a fitted effect of over 15% in size)
In short: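 Testing took place in human colorectal HCT-116 cells with stable p53RE-driven beta-lactamase. After 16 h of compound exposure at 37 °C, a FRET substrate was added and fluorescence recorded 2 h later.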

Row | Structure (SMILES) | Potency [1] | Potency [2] | Potency [3] | Potency [4] | outcome [5] | outcome [6] | outcome [7] | outcome [8] | outcome [9] | outcome [10] | outcome [11] | outcome [12] | outcome [13] | Potency [14] | Potency [15] | outcome [16] | outcome [17] | outcome [18] | outcome [19] | Potency [20]
1 | COc1ncc(F)c2nc(S(=O)(=O)Nc3c(F)cccc3F)nn12 | inactive | inactive | inactive | inactive | inactive | inactive | inactive | inactive | inactive | inactive | inactive | inactive | inactive | inactive | – | – | – | – | – | –
2 | O=[N+]([O-])c1cccc(O)c1 | inactive | inactive | inactive | inactive | inactive | inactive | inactive | – | – | inactive | inactive | inactive | – | – | 43.4 µM (active) | inactive | inactive | inactive | inactive | –
3 | CCC#N | inactive | inactive | – | – | inactive | inactive | inactive | inactive | inactive | inactive | inactive | inactive | inactive | inactive | – | inactive | inactive | inactive | inactive | –
4 | CCOP(=S)(OCC)SCSP(=S)(OCC)OCC | inactive | inactive | inactive | – | inactive | inactive | inactive | inactive | inactive | inactive | inactive | inactive | inactive | inactive | – | inactive | inactive | inactive | inactive | –
5 | C=C(C)[C@@H]1CC=C(C=O)CC1 | – | – | – | inactive | inactive | inactive | inactive | – | inactive | inactive | inactive | inactive | – | – | – | inactive | inactive | inactive | inactive | inactive
6 | Cc1ncc2n1-c1ccc(Cl)cc1C(c1ccccc1F)=NC2 | 26.6 µM (active) | inactive | inactive | inactive | inactive | inactive | inactive | inactive | inactive | inactive | inactive | inactive | inactive | 16.9 µM (active) | – | inactive | inactive | inactive | – | –
7 | CCOP(=S)(OCC)Oc1ncn(-c2ccccc2)n1 | inactive | inactive | inactive | inactive | inactive | inactive | inactive | inactive | inactive | inactive | inactive | inactive | – | – | 6.86 µM (active) | inactive | – | inactive | inactive | –
8 | CCOP(=O)(OCC)OP(=O)(OCC)OCC | inactive | inactive | – | inactive | inactive | inactive | inactive | inactive | inactive | inactive | inactive | inactive | – | – | inactive | inactive | inactive | inactive | inactive | –
9 | Cc1ncsc1CCCl | inactive | inactive | inactive | inactive | inactive | inactive | inactive | – | inactive | inactive | inactive | inactive | inactive | inactive | – | inactive | inactive | inactive | inactive | –
10 | OCCBr | inactive | inactive | inactive | inactive | inactive | inactive | inactive | inactive | inactive | inactive | inactive | inactive | inactive | inactive | inactive | inactive | inactive | – | inactive | –
11 | COP(=S)(OC)Oc1c(Cl)cc(C)cc1Cl | inactive | inactive | inactive | inactive | inactive | inactive | inactive | inactive | inactive | – | – | inactive | inactive | inactive | 24.3 µM (active) | inactive | inactive | inactive | inactive | –
12 | O=C(Nc1ccccc1)c1ccccc1I | inactive | inactive | inactive | inactive | inactive | inactive | inactive | inactive | inactive | inactive | inactive | inactive | inactive | inactive | – | – | – | – | inactive | –
13 | N#CC(O)c1ccccc1 (stereo unspecified) | inactive | inactive | inactive | inactive | inactive | inactive | inactive | inactive | inactive | inactive | – | inactive | inactive | inactive | inactive | inactive | inactive | inactive | – | –
14 | CNC(=O)Oc1c(C(C)(C)C)cc(C)cc1C(C)(C)C | inactive | inactive | – | inactive | inactive | inactive | inactive | inactive | inactive | inactive | inactive | inactive | – | – | – | inactive | inactive | inactive | inactive | –
15 | CC(C)CC(N(C)C)C1(c2ccc(Cl)cc2)CCC1 (stereo unspecified) | inactive | inactive | inactive | inactive | inactive | inactive | inactive | – | inactive | inactive | inactive | inactive | inactive | inactive | – | inactive | inactive | – | inactive | –
16 | Nc1n[nH]c(N)n1 | inactive | inactive | – | inactive | inactive | inactive | inactive | inactive | inactive | inactive | inactive | inactive | inactive | inactive | – | inactive | inactive | inactive | inactive | –
17 | N#CC(CCc1ccc(Cl)cc1)(Cn1cncn1)c1ccccc1 (stereo unspecified) | inactive | 6.86 µM (active) | – | inactive | inactive | inactive | inactive | – | inactive | inactive | inactive | inactive | – | 49 µM (active) | 48.6 µM (active) | inactive | – | inactive | inactive | –
